Lassa entry inh: inhibitors of Lassa virus binding or cell entry; Lassa virus pseudotype entry inhibition, cell reporter; 300,000 compounds, 1.2% hits; AID 540256; Potency, µM (series often up to 37.9 µM), usual class: inhibitors; calls by dose curve; tested in HEK293 cells; also: nearly all actives have a fitted effect of over 50% in size
Vaccinia Venus: inhibitors of vaccinia virus (Venus reporter) | Vaccinia virus Venus reporter expression, fluorescence | Potency, µM (series often up to 36.5 µM), most hits filed as inhibitors | 330,000 compounds, 0.46% hits; calls by dose curve; tested in A549 cells; also: nearly all actives have a fitted effect of over 30% in size
MARV entry inh: inhibitors of Marburg virus binding or cell entry. 300,000 compounds, 1.8% hits. Marburg virus pseudotyped entry inhibition, cell reporter. Potency, µM (titrated, usually from 37.8 µM), usual class: inhibitors; calls by dose curve; tested in HEK293 cells
Vaccinia mCherry: vaccinia inhibition (mCherry reporter). Vaccinia virus mCherry reporter infection, fluorescence. AID 720579. Potency, µM (titrated, usually from 36.5 µM), actives largely listed as inhibitors. 310,000 compounds, 0.63% hits; calls by dose curve; tested in A549 cells; also: nearly all actives have a fitted effect of over 35% in size
Each line names hits and unclear results; the compound was inactive in the other large screens; ! = not active in a repeat. This is a sample that favours compounds with a hit; in the whole collection about 2.5% have one here.

COc1ccccc1N(CC(O)Cn1c2ccccc2c2ccccc21)S(=O)(=O)c1ccccc1 (stereo not given)	Lassa entry inh 25.9µM, MARV entry inh inconclusive
COc1ccc(NC(=O)CNC(=O)c2nn(-c3ccc(OC)c(Cl)c3)c(=O)c3ccccc23)c(OC)c1	Lassa entry inh inconclusive, MARV entry inh inconclusive
CCOc1ccc2nc(N[C@@](NC(C)=O)(C(=O)OC)C(F)(F)F)sc2c1	none (no result: Lassa entry inh, Vaccinia Venus, Vaccinia mCherry)
O=C(OC1CCN(CCCl)CC1)C(c1ccccc1)c1ccccc1	Vaccinia Venus inconclusive, MARV entry inh 10µM (no result: Lassa entry inh)
CCCCCC(=O)N/N=C(\C)c1ccccn1	Lassa entry inh inconclusive, Vaccinia Venus inconclusive, MARV entry inh 7.08µM, Vaccinia mCherry inconclusive
CNc1nnc(-c2ccc(C)cc2)c2ccccc12	Lassa entry inh 7.9µM, Vaccinia Venus inconclusive, Vaccinia mCherry inconclusive
COC(=O)N[C@H](C(C(=O)OC)=C(C)NCc1ccccc1)c1ccco1	none (no result: Lassa entry inh, Vaccinia Venus, Vaccinia mCherry)
C=CC[C@@H](CC(=O)N[C@@H](CO)Cc1ccccc1)C(=O)N[C@H](COC(=O)[C@@H](CC=C)CC(=O)OC(C)(C)C)Cc1c[nH]c2ccccc12	Vaccinia Venus 11.2µM, Vaccinia mCherry inconclusive (no result: Lassa entry inh, MARV entry inh)
COc1cc(N(C)C)c(OC)cc1/C=C/c1ccnc2ccccc12	none (no result: Lassa entry inh, MARV entry inh)
CCOc1cc(/C=C/C(=O)c2ccc3c(c2)OCCO3)ccc1OCC(=O)N(C)C	Vaccinia Venus 10µM, MARV entry inh inconclusive, Vaccinia mCherry 10µM (no result: Lassa entry inh)
CCOc1ccc(CCNC(=O)Cn2c(-c3cccs3)cc3cc(F)ccc32)cc1OCC	Lassa entry inh 11µM, Vaccinia Venus inconclusive, MARV entry inh inconclusive, Vaccinia mCherry inconclusive
Cc1c([C@@H](Nc2ccccn2)c2ccccc2)c(=O)n(-c2ccccc2)n1C	none (no result: Lassa entry inh, Vaccinia Venus, Vaccinia mCherry)
CCCCn1c(SCC(=O)c2ccc3c(c2)OCCO3)nnc1-c1ccoc1C	MARV entry inh 11µM
COc1cc(/C=N/NC(=O)c2cc(-c3ccccc3)nc3ccccc23)ccc1O	Lassa entry inh inconclusive, MARV entry inh inconclusive
CCOc1ccc(-c2cc3nc(C4CCN(C(=O)OC(C)(C)C)CC4)c(C(=O)Nc4c(C)cccc4C)cn3n2)cc1	MARV entry inh 7.1µM
Cc1cccc(NC(=O)/C=C/c2ccc([N+](=O)[O-])s2)c1	Lassa entry inh inconclusive, MARV entry inh inconclusive
CCc1nc2cc(C(=O)N(C)CC3COCCO3)cc(NC(=O)c3ccccc3OC)c2n1C (stereo not given)	none (no result: Lassa entry inh, MARV entry inh)
Cc1ccc(S(=O)(=O)N2CCN(c3nc(-c4cccs4)cc4ccccc34)CC2)cc1	none (no result: Lassa entry inh, MARV entry inh)
CCOC(=O)C(C)/C(C)=N/NC(N)=S (stereo not given)	Vaccinia Venus inconclusive, Vaccinia mCherry 22.4µM
CCOC(=O)N1CCN(C(=O)CSc2nnc(-c3cc(OC)cc(OC)c3)o2)CC1	Vaccinia Venus inconclusive, MARV entry inh inconclusive (no result: Vaccinia mCherry)
CN1c2ccccc2[C@@]2(O)C(=O)[C@@]1(C)[C@@H]1c3ccccc3C[C@H]12	none (no result: Lassa entry inh, Vaccinia Venus, Vaccinia mCherry)
C/C(CCC12CC3CC(CC(C3)C1)C2)=N\NC(N)=S	Lassa entry inh inconclusive, Vaccinia Venus inconclusive, Vaccinia mCherry 11.2µM
COC(=O)C1=CN(c2cccc(C)c2)C=C(C(=O)OC)C1c1cc(OC)c(O)c([N+](=O)[O-])c1	Lassa entry inh 4.1µM, MARV entry inh inconclusive (no result: Vaccinia Venus, Vaccinia mCherry)
Cc1ccc(CNc2nc(CN3CCNC(=O)C3)nc3ccccc23)o1	none (no result: Lassa entry inh, MARV entry inh)
Cc1cc(C)cc(NC(=O)/C(C#N)=C/c2cn(CC(=O)NCc3ccco3)c3ccccc23)c1	Lassa entry inh inconclusive, Vaccinia Venus 5.6µM, MARV entry inh inconclusive, Vaccinia mCherry inconclusive
NC(=S)N/N=C/c1cccc(/C=N/NC(N)=S)c1	none
COc1ccc(/C=N/NC(=O)c2ccoc2C)cc1COc1c(C)cccc1C	Lassa entry inh inconclusive, Vaccinia Venus inconclusive, MARV entry inh 5.62µM, Vaccinia mCherry 12.6µM
O=C(N/N=C/c1cccc(Oc2ccccc2)c1)c1ccccc1Br	Lassa entry inh 6.51µM, MARV entry inh inconclusive
CCN1C(=O)[C@@H]2[C@H]3[C@H](O)[C@H](O)CC(=NO[C@H](C)CN4CCCc5nc(C)c(C)cc54)[C@@H]3CC[C@H]2C1=O	none (no result: Lassa entry inh, Vaccinia Venus, Vaccinia mCherry)
CN(c1cccc(Cl)c1)S(=O)(=O)c1cccc(C(=O)Nc2ccc3c(c2)CCC3)c1	Lassa entry inh inconclusive, MARV entry inh 2.24µM
Cc1cc(C2=NNC(=NC3CC3)SC2)c(C)n1-c1ccccc1	none (no result: Lassa entry inh, MARV entry inh)
CCOC(=O)C(C(C)=O)c1c(Br)c(O)c(O)c2c(C(=O)c3ccc(C)cc3)coc12 (stereo not given)	Vaccinia Venus 12.6µM, MARV entry inh 2.31µM!, Vaccinia mCherry 12.6µM
CC(C)(C)[C@]1(O)CCN2C[C@H]3c4ccccc4CCc4cccc(c43)[C@@H]2C1	Lassa entry inh inconclusive, Vaccinia Venus inconclusive, MARV entry inh 16.4µM, Vaccinia mCherry inconclusive
CCOC(=O)C(/C(C)=N/NC(=O)C1CC1c1ccccc1)C(C)C (stereo not given)	Lassa entry inh 2.06µM
CC(=O)c1ccc(C(=O)N2CCc3c(cnc(C)c3CNC(=O)c3ccc4c(c3)OCO4)C2)s1	none (no result: Lassa entry inh, MARV entry inh)
COc1ccc(CC(=O)Nc2nc(-c3ccccc3)c(C(C)=O)s2)cc1OC	Lassa entry inh inconclusive, MARV entry inh 11µM
Cc1ccc(C(=O)Nc2ccc3c(c2)OCO3)cc1	Lassa entry inh inconclusive, MARV entry inh inconclusive
COc1cc(N2Cc3ccccc3C2)ccc1C=O	Lassa entry inh inconclusive, MARV entry inh 7.94µM
CCc1ccc(-c2cc(C(=O)N/N=C/c3ccco3)[nH]n2)cc1	none (no result: Lassa entry inh)
O=C(Nc1ccc(CN2CCOCC2)cc1)c1cc2ccccn2n1	Lassa entry inh 6.51µM, MARV entry inh inconclusive
Cc1ccnc2c(Cl)c(Cl)ccc12	none (no result: Lassa entry inh, MARV entry inh)
CCCN(CCC)Cc1c(C(=O)N/N=C/C(C)=C\c2ccco2)nnn1-c1nonc1N	Lassa entry inh inconclusive, Vaccinia Venus inconclusive, MARV entry inh 4.5µM, Vaccinia mCherry 10µM
O=C1[C@H]2[C@H]3[C@H](O)[C@H](O)C/C(=N\OCc4ccccc4)[C@H]3CC[C@H]2C(=O)N1C[C@@H]1CCCO1	none (no result: Lassa entry inh, Vaccinia Venus, Vaccinia mCherry)
COC(=O)[C@@H]1CC[C@H](C)[C@@H](c2ccc(C)cc2)N1C(=O)c1ccc(C=NOC[C@@H](O)[C@H]2O[C@@H]3OC(C)(C)O[C@H]3[C@@H]2O)cc1	none (no result: Vaccinia Venus, Vaccinia mCherry)
COC(=O)C1=C(C)N(c2cccc(C)c2)C(=O)/C1=C\c1cccs1	MARV entry inh 2.8µM (no result: Vaccinia mCherry)
Cc1ccccc1OC[C@H](O)Cn1c(N2CCN(c3ccccc3)CC2)nc2c1c(=O)[nH]c(=O)n2C	none (no result: Lassa entry inh, Vaccinia Venus, Vaccinia mCherry)
O=C1C2CCCN2C(c2ccccc2)N1c1ccc(F)cc1 (stereo not given)	none (no result: Lassa entry inh)
COc1cc(O)c2c(=O)c(-c3ccc(O[C@@H]4O[C@H](CO)[C@@H](O)[C@H](O)[C@H]4O)cc3)coc2c1	Lassa entry inh inconclusive, MARV entry inh 10µM, Vaccinia mCherry inconclusive
CN(Cc1ccco1)C(=O)c1cc(NC(=O)C2CCC2)c2c(c1)nc(-c1ccncc1)n2C	none (no result: Lassa entry inh, MARV entry inh)
CC(=O)/C(C#N)=C1\NC(=O)C(Cc2ccc(F)cc2)S1 (stereo not given)	Lassa entry inh inconclusive, MARV entry inh inconclusive
CCN(CC)S(=O)(=O)c1ccc(C)c(NC(=O)CNCc2ccccc2OC)c1	Lassa entry inh inconclusive, MARV entry inh 4.5µM
Cc1ccc(/C=C/C(=O)c2ccccc(=O)c2O)cc1C	Lassa entry inh inconclusive, MARV entry inh 15.8µM, Vaccinia mCherry inconclusive
COc1ccc(/C(=N/Nc2ncnc3ccccc23)C(=O)O)cc1	Lassa entry inh inconclusive, Vaccinia mCherry 10µM
Brc1ccc2c(c1)OCCOCCOc1cc(Br)ccc1OCCOCCOCCO2	Lassa entry inh inconclusive, Vaccinia Venus 10µM, MARV entry inh inconclusive, Vaccinia mCherry inconclusive
CCCCCOc1ccc(Br)cc1/C(C)=N/NC1=NCCN1	Lassa entry inh inconclusive, Vaccinia Venus 12.6µM, MARV entry inh 10µM, Vaccinia mCherry inconclusive

Assay outcomes as filed in PubChem.
